The record followed here is PubChem BioAssay (NCI).

Compounds without any hit were thinned out: in the full panel of roughly 79,000, 15% have a hit. Values without a mark were called inactive. Activity calls are given as the source filed them. Rule as the data show it: active = growth inhibition above about 70%; inactive = the rest.

The nature of the assay: NCI Yeast Anticancer Drug Screen. Data for the wt1 strain (AID 149).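 Also: 0% = growth of vehicle-treated wt1 cultures.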 Particulars: S. cerevisiae wt1 strain (SPY 50644) growth inhibition, hits give high values. The method, then:
Growth inhibition of yeast strains with defined genetic alterations is measured as a screen for potential anti-cancer activity. Selected strains with alterations in DNA damage repair or cell cycle control were exposed to compounds and growth inhibition was measured relative to vehicle treated controls. The strain used in this assay is wt1

For the molecule `Cc1cc(C)c2[s+]snc2c1`, the growth inhibition runs as follows: (at 1.2 µM) -36%; (at 3.7 µM) 1%; (at 11.0 µM) 1%; (at 33.0 µM) 9%; (at 100.0 µM) 26%.

Turning to `CCCCCCCCN1COCC(COc2ccccc2C)OC1` (stereo not given), the growth inhibition is -1% (at 1.2 µM); -1% (at 3.7 µM); 2% (at 11.0 µM); 8% (at 33.0 µM); 96% (active) (at 100.0 µM).

With `O=C(C#Cc1ccccc1)/C=C/c1ccccc1`, the growth inhibition reads like this: (at 1.2 µM) -6%; (at 3.7 µM) -9%; (at 11.0 µM) 10%; (at 33.0 µM) 51%; (at 100.0 µM) 96% (active).

`CCCCCCNCCCNc1c2ccccc2nc2cccc([N+](=O)[O-])c12`: the growth inhibition reads like this: (at 1.2 µM) -2%; (at 3.7 µM) 0%; (at 11.0 µM) 8%; (at 33.0 µM) 59%; (at 100.0 µM) 92% (active).

`COc1cc(C(=O)C=O)cc(OC)c1OC`: the growth inhibition runs as follows: (at 1.2 µM) -3%; (at 3.7 µM) -4%; (at 11.0 µM) -7%; (at 33.0 µM) -5%; (at 100.0 µM) 61%.

As for `COc1ccc(C(=O)/C=C\c2ccc(Cl)c(Cl)c2)cc1`, the growth inhibition runs as follows: (at 1.2 µM) 26%; (at 3.7 µM) 26%; (at 11.0 µM) 29%; (at 33.0 µM) 43%; (at 100.0 µM) 81% (active).

As for `O=c1c2ccccc2nc(-c2cccc([N+](=O)[O-])c2)n1O`, the growth inhibition runs as follows: (at 1.2 µM) 12%; (at 3.7 µM) 21%; (at 11.0 µM) 60%; (at 33.0 µM) 84% (active); (at 100.0 µM) 90% (active).

For the molecule `Brc1ccc(B2Nc3ccccc3N2)cc1`, the growth inhibition reads like this: (at 1.2 µM) -2%; (at 3.7 µM) -1%; (at 11.0 µM) 16%; (at 33.0 µM) 31%; (at 100.0 µM) 40%.
